Data published in PubChem BioAssay.
The source made the active and inactive calls. Cut-off read from the data, not from the text of the source, unless noted: active = inhibition above about 30%; inactive = the rest.

How the values were obtained:
[1] = target: Nuclear receptor coactivator 3 (Homo sapiens) (UniProt Q9Y6Q9); assay: NCOA3 GAL4-fusion reporter inhibition – cell-based, luminescence, quadruplicate, confirmation (AID 588792;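 active = mean inhibition over 43.08%, the solvent-only control mean plus 3 SD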;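 note: 0% = DMSO treated cells and 100% = gossypol at 36 µM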); details: HEK293 GAL4-SRC3 luciferase reporter, at 3.6 µM, active compounds read high
[2] = system: transactivating tegument protein VP16 (Human herpesvirus 1), Gal4-VP16 luciferase reporter; assay: repression of VP16-driven luciferase reporter – cell-based, luminescence, high throughput, counter-screen for SRC3 inhibitor project (AID 588794); details: mammalian cells, at 3.6 µM, active compounds read high
[3] = target: Nuclear receptor coactivator 1 (Homo sapiens) (UniProt Q15788); assay: NCOA1 GAL4-fusion reporter inhibition – cell-based, luminescence, quadruplicate, confirmation (AID 588820;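 active = mean inhibition above 46.68%, the untreated control wells mean plus 3 SD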;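 note: 0% = DMSO wells and 100% = gossypol 36 µM treated wells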); details: HEK293 GAL4-SRC1 luciferase reporter, at 3.6 µM, active compounds read high
[4] = repression of VP16-driven luciferase reporter – cell-based, luminescence, high throughput, counter-screen for SRC1 inhibitor project (AID 588824; in the data active = inhibition above about 25%); details: cell-based VP16 transactivation luciferase luminescence; at 3.6 µM; active compounds read high
[5] = StAR promoter reporter inhibitors, counter-screen for LRH-1 inverse agonist project, cell-based, luminescence, high throughput (AID 651611; in the data active = inhibition above about 28%); details: StAR promoter luciferase reporter counterscreen, at 3.6 µM, active compounds read high
[6] = target: Nuclear receptor subfamily 5 group A member 2 (Homo sapiens) (UniProt O00482); assay: NR5A2 activity suppression in reporter cells – cell-based, luminescence, confirmation (AID 651613; in the data active = inhibition above about 42%;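 note: HEK293T cells co-transfected with LRH-1 and StAR promoter luciferase reporter; 0% = vehicle wells and 100% = parental cells lacking receptor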); details: cell-based LRH-1 luciferase reporter, inverse agonism; at 3.6 µM; active compounds read high
[7] = target: Steroidogenic factor 1 (Homo sapiens) (UniProt Q13285); assay: inverse agonism at SF1 nuclear receptor – cell-based, luminescence, high throughput, counter-screen for LRH-1 inverse agonist project (AID 651614; in the data active = inhibition above about 44%;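 note: cells cotransfected with StAR promoter reporter and SF1 expression vector; 0% = vehicle on cells with receptor and 100% = vehicle on cells lacking receptor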); details: cell-based SF1 luciferase reporter, at 3.6 µM, active compounds read high
[8] = compounds suppressing VP16-driven luciferase signal – cell-based, luminescence, high throughput, counter-screen for LRH-1 inverse agonist project (AID 651615; in the data active = inhibition above about 33%); details: Gal4-VP16 luciferase reporter cells, at 3.6 µM, active compounds read high

Measured: inhibition

Chain of Nuclear receptor coactivator 1 (Homo sapiens) (Q15788 whole entry, looked up, the tested form may be a part): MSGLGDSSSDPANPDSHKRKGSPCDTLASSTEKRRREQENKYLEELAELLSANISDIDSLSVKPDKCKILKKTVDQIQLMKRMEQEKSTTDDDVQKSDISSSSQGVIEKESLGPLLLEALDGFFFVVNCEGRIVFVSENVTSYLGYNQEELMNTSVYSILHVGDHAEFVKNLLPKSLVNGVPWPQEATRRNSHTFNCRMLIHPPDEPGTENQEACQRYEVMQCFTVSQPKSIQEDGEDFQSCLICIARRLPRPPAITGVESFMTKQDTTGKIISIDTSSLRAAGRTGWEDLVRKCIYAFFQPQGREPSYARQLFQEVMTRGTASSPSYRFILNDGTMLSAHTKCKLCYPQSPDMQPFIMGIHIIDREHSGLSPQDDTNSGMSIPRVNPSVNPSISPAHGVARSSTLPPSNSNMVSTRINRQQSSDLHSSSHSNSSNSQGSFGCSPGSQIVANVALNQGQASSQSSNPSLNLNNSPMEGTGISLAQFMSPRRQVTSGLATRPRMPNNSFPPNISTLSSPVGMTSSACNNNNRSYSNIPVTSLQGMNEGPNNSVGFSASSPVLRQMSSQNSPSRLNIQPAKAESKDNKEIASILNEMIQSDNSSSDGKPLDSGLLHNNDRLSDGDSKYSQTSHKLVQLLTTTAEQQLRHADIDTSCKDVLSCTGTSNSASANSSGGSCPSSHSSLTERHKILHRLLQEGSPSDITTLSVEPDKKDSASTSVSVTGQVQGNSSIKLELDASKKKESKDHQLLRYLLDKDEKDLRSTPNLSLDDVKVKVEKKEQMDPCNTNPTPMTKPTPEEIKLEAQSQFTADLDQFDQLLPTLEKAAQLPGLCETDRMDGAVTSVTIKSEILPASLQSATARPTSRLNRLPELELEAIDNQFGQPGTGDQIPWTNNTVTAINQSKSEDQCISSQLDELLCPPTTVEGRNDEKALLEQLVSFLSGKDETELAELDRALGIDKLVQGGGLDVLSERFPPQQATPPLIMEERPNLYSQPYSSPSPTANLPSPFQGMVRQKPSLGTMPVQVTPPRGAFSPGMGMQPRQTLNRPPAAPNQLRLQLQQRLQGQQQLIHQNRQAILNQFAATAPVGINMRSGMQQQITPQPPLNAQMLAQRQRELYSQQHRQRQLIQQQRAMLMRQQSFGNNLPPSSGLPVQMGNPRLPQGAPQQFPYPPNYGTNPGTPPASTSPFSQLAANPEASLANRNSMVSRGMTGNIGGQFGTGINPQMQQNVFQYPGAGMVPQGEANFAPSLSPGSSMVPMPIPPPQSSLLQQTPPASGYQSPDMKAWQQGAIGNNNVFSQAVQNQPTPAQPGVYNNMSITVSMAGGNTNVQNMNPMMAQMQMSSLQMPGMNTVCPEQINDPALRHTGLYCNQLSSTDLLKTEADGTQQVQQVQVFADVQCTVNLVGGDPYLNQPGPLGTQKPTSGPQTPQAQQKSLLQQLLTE
Chain of Nuclear receptor subfamily 5 group A member 2 (Homo sapiens) (O00482 whole entry, looked up): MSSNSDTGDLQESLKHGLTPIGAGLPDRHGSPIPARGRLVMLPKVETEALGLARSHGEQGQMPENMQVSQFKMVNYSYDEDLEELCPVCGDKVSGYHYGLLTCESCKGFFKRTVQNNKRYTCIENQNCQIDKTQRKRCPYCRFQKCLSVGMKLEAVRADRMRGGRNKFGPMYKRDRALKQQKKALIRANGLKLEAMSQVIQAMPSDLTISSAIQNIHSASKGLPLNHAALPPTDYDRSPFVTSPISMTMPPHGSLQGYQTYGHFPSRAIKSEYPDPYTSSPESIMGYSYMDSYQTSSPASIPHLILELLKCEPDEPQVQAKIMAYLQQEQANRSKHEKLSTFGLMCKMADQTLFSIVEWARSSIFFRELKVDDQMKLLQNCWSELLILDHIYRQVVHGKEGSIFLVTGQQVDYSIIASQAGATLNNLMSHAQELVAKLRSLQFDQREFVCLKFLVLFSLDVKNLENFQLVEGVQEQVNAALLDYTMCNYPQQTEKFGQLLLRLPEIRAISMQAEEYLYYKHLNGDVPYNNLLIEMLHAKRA
Chain of Nuclear receptor coactivator 3 (Homo sapiens) (Q9Y6Q9 whole entry, looked up, the tested form may be a part): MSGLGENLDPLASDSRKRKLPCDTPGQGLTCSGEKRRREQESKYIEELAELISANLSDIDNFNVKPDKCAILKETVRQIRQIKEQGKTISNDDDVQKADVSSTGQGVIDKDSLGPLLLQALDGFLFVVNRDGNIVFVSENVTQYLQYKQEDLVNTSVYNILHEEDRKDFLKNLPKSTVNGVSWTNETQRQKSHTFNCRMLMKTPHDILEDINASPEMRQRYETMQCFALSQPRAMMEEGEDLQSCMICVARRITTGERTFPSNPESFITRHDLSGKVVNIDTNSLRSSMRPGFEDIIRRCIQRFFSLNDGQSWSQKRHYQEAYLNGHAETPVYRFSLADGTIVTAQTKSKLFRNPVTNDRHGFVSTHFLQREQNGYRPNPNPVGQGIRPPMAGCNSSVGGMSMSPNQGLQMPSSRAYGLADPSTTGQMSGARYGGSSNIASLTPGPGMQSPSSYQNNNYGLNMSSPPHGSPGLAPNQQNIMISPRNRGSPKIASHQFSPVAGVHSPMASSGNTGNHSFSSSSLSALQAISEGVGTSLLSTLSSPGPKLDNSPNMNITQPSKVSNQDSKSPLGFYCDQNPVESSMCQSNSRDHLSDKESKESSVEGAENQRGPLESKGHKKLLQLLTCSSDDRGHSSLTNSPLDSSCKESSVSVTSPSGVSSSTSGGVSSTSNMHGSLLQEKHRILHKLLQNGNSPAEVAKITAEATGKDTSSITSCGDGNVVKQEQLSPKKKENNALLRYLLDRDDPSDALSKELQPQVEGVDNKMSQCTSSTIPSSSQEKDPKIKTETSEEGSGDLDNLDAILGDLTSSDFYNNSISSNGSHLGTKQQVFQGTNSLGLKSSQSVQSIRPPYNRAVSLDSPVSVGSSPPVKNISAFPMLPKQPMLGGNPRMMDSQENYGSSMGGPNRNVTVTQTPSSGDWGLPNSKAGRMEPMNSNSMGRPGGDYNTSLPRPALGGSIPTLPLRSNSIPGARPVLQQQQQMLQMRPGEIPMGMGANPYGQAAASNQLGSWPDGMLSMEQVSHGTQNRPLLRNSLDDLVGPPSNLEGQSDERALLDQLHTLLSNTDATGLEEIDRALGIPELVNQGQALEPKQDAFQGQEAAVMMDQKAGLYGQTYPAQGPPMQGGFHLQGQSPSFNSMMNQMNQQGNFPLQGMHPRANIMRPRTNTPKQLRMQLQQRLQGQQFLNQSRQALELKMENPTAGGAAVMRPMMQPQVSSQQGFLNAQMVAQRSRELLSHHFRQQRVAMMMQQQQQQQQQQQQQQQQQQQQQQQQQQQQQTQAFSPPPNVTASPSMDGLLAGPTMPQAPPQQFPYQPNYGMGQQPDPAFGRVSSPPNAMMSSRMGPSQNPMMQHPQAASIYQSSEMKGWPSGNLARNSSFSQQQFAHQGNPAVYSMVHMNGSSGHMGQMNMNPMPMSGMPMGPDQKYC
Chain of Steroidogenic factor 1 (Homo sapiens) (Q13285 whole entry, looked up, the tested form may be a part): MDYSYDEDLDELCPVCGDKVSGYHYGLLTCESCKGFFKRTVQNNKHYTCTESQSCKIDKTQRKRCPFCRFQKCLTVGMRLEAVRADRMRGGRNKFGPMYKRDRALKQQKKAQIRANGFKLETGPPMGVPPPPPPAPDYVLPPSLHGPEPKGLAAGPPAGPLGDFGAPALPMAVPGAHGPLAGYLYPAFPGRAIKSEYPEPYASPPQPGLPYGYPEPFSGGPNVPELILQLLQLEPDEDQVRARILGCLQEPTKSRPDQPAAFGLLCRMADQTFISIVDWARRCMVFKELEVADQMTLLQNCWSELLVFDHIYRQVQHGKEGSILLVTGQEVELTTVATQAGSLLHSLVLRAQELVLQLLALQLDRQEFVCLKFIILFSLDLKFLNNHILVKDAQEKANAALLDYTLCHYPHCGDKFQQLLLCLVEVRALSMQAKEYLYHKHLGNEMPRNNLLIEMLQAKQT

CCOc1ccccc1O[C@H](c1ccccc1)[C@H]1CNCCO1
inactive: [1] 3.48% | [2] -0.26% | [3] -8.72% | [4] 1.35% | [5] 12.6% | [6] 8.61% | [7] 13.7% | [8] 11.6%

CCN1/C(=C/c2ccc3cc(C)ccc3[n+]2CC)Sc2cc(C)c(C)cc21
active: [2] 65.4% | [4] 58.4% | [5] 55.6% | [6] 87.4% | [7] 83.1% | [8] 75.5%
inactive: [1] 38.9% | [3] 18.8%

COc1cc(Cn2c3ccc(NC(=O)CCc4ccc(O)cc4)cc3c(=O)n2C)ccc1F
active: [2] 61.3% | [4] 56.6% | [5] 56% | [6] 70.8% | [7] 69.3% | [8] 71.1%
inactive: [1] 42.6% | [3] 31.5%

c1ccc2cc3c(NCCN4CCOCC4)ccnc3cc2c1
active: [2] 44.7% | [4] 45.4% | [5] 35.6% | [6] 83.1% | [7] 55.6% | [8] 55.8%
inactive: [1] 22.8% | [3] 38.6%

CC(=NNC(=S)Nc1cccc(Cl)c1)c1ccccn1
active: [1] 71% | [2] 66.5% | [4] 65.1% | [5] 76.5% | [6] 90.8% | [7] 91.1% | [8] 75.7%
inactive: [3] 44.7%

O=NN(CC(=O)NNc1ccccc1)CC(=O)NNc1ccccc1
inactive: [1] 22.6% | [3] 9.03%
active: [2] 29.9% | [4] 27.5% | [5] 37.4% | [6] 58.7% | [7] 53.1% | [8] 67.5%

O=C(/C=C/c1ccc(O)cc1)c1ccc(NC2=C(N3CCCCC3)C(=O)c3ccccc3C2=O)cc1
inactive: [1] 33.2% | [2] 26.1% | [3] 22.5% | [5] -1.86% | [7] 17.3%
active: [4] 36.1% | [6] 76.3% | [8] 67.4%

Brc1ccc2c(c1)CN1CCCC1=N2
active: [2] 31.6% | [4] 28% | [5] 30.9% | [6] 42.2% | [8] 42.4%
inactive: [1] 15.1% | [3] 9.34% | [7] 30.6%

C#CC[N+](C)(C)CCCCCCCCCCCC
active: [2] 45.9% | [4] 36.6% | [5] 29.7% | [6] 64.7% | [7] 65.8% | [8] 59.8%
inactive: [1] 29.2% | [3] 33.4%

O=C(Nc1ccc2c(c1)OCCO2)C(c1cc2ccccc2o1)N1CCN(c2ccc(C(F)(F)F)cn2)CC1 (stereo unspecified)
inactive: [1] 19.5% | [2] 6.65% | [3] -13.5% | [4] -14.1% | [5] -29.7% | [6] -44.4% | [7] -28% | [8] -10.8%

NC(=O)c1cccc(-c2cnc(N)c(C(=O)c3cccnc3)n2)c1
active: [1] 76.7% | [2] 49.5% | [3] 65.9% | [4] 48.5% | [5] 59.9% | [6] 72.6% | [7] 67.2% | [8] 72.7%

Cc1c(P(=S)(c2ccccc2)c2ccccc2)[n+]2ccccc2n1C/C=C/c1ccccc1
active: [2] 36.9% | [4] 54.4% | [5] 44.7% | [6] 90.6% | [7] 51.4% | [8] 60.5%
inactive: [1] 20.6% | [3] 26%

Cc1nc2ccc(NC(=O)c3cccs3)cc2c(=O)n1Cc1ccc(Cl)cc1
active: [6] 52.7% | [7] 55% | [8] 40.8%
inactive: [1] 4.95% | [2] 15.8% | [3] -3.3% | [4] 23.8% | [5] 27.4%

O=C(Nc1ccc([N+](=O)[O-])cc1)c1ccc(Cn2cc([N+](=O)[O-])cn2)cc1
inactive: [3] 29.1%
active: [1] 43.1% | [2] 58.7% | [4] 56.1% | [5] 52.3% | [6] 77.3% | [7] 72.8% | [8] 74.4%

CC1(C)CC(N2CCN(Cc3ccccc3)CC2)=CC(=[N+]2CCCCC2)C1
active: [2] 50.7% | [4] 40.7% | [5] 59.8% | [6] 88.3% | [7] 86.3% | [8] 74%
inactive: [1] 30.2% | [3] -6.45%

C=C1C(=O)c2sccc2C(c2ccc(OC)c(OC)c2)C1COC(C)=O (stereo unspecified)
inactive: [3] 6.09%
active: [1] 67.7% | [2] 59% | [4] 58.4% | [5] 69.8% | [6] 95.4% | [7] 92.8% | [8] 82.4%

Cc1cc(C)nc(NC(N)=NCCc2ccccc2)n1
active: [1] 75.9% | [2] 46.3% | [3] 51.5% | [4] 49.1% | [5] 58.4% | [6] 109% | [7] 88.2% | [8] 93.5%
